Assay results from PubChem BioAssay (NCATS).
Values joined by “and” are separate entries in the source; they are usually repeats but may differ in a detail not shown here. Equal entries are not always repeated. Inconclusive results are not listed. A structure can be active in one record and inactive in another. Active and inactive are the calls of the source. Unless noted, the call rests on the fitted dose curve; in most records, active means well fitted curve in the direction sought with a large enough effect; inconclusive means small, poorly fitted or top-dose-only effect, or another doubt; inactive means no such curve, though single readings can be large or run the other way.

assay: qHTS Assay for Identifying Gametocytocidal Compounds (AID 743244); further: potency means the concentration at half of the fitted maximal effect;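 on max response: on the % scale 0 is the no-effect control and ±100 the full control effect; actives lower the fluorescent signal which means gametocytes are killed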; conditions: P. falciparum 3D7 stage III-V gametocytes, alamarBlue, 72 h; max response: stronger effect = lower value
Procedure, shortened: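 3D7 gametocytes, stages III–V, 20,000/well; cpd 72 h, 37 °C/5% CO2; + alamarBlue 24 h; fluor. Ex 525/Em 598.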

| SMILES | max response | Potency |
| --- | --- | --- |
| C=CCn1c(=O)n([C@@H]2O[C@H](CO)[C@@H](O)[C@H]2O)c2nc(N)[nH]c(=O)c21 | 7.63% (inactive) | – |
| CCOC(=O)[C@H](CCc1ccccc1)N[C@@H](C)C(=O)N1C(=O)N(C)C[C@H]1C(=O)O | 6.96% (inactive) | – |
| CC/C=C(\C(=O)N[C@@H]1C(=O)N2C(C(=O)OCOC(=O)C(C)(C)C)=C(COC(N)=O)CS[C@H]12)c1csc(N)n1 | 11.6% (inactive) and -14.5% (inactive) | – |
| CCN(CC)CCSC(=O)C(c1ccccc1)c1ccccc1 | -11.9% (inactive) | – |
| Nc1ccc(S(=O)(=O)Nc2ccc(Cl)nn2)cc1 | 13.8% (inactive) and 15.1% (inactive) | – |
| O=C(O)[C@H](O)c1ccccc1 | 17.9% (inactive) | – |
| C[C@@H]1CN(c2c(F)c(F)c3c(=O)c(C(=O)O)cn(C4CC4)c3c2F)C[C@H](C)N1 | 12.6% (inactive) | – |
| CN1CCC[C@@H]1Cc1c[nH]c2ccc(CCS(=O)(=O)c3ccccc3)cc12 | -0.49% (inactive) | – |
| O=Cc1ccccc1C=O | -3.58% (inactive) | – |
| O=C(CCCN1CCN(c2ccccn2)CC1)c1ccc(F)cc1 | 11.2% (inactive) | – |
| CCCCCCCCCCCCCCCCCCOCC(O)CO (stereo not drawn) | 1.98% (inactive) | – |
| CC(=O)Oc1c(C)c(C)c2c(c1C)CC[C@@](C)(CCC[C@H](C)CCC[C@H](C)CCCC(C)C)O2 | -2.38% (inactive) and 13.2% (inactive) and -6.36% (inactive) | – |
| NCC(=O)CCC(=O)O | 0.855% (inactive) | – |
| Cc1ncc(COP(=O)(O)O)c(C=O)c1O | 5.05% (inactive) | – |
| NC(=O)c1ncn([C@@H]2O[C@H](CO)[C@@H](O)[C@H]2O)c1N | -0.312% (inactive) and 4.68% (inactive) | – |
| CN(C)CCN(Cc1ccccc1)c1ccccn1 | -8.07% (inactive) | – |
| O=c1cc(CO)occ1O | 1.55% (inactive) and -0.506% (inactive) | – |

| SMILES | max response | Potency |
| --- | --- | --- |
| OC[C@H]1O[C@@H](O[C@@H]2[C@@H](CO)O[C@](O)(CO)[C@H]2O)[C@H](O)[C@@H](O)[C@H]1O | -3.99% (inactive) | – |
| C[C@@H](O)[C@H](N)C(=O)O | 6.39% (inactive) | – |
| CC(=O)CCC(=O)O | 13.5% (inactive) | – |
| O=C1Nc2ccc(Cl)cc2[C@@](C#CC2CC2)(C(F)(F)F)O1 | -21.2% (inactive) | – |
| CC(=O)O[C@@]12CO[C@@H]1C[C@H](O)[C@@]1(C)C(=O)[C@H](O)C3=C(C)[C@@H](OC(=O)[C@H](O)[C@@H](NC(=O)OC(C)(C)C)c4ccccc4)C[C@@](O)([C@@H](OC(=O)c4ccccc4)[C@H]21)C3(C)C | -16.9% (inactive) | 18.7 µM (active) |
| CC1(C)CO[C@@H](CC(=O)O)CN1 | 28.1% (inactive) | – |
| NC(=O)NNc1ccccc1 | 5.12% (inactive) and -3.42% (inactive) | – |
| Cc1cc(C(C#N)c2ccc(Cl)cc2)c(Cl)cc1NC(=O)c1cc(I)cc(I)c1O (stereo not drawn) | 0.496% (inactive) | – |
| N[C@H](C(=O)O)c1ccc(O)cc1 | -1.91% (inactive) | – |
| CC(C)c1c(C(=O)Nc2ccccc2)c(-c2ccccc2)c(-c2ccc(F)cc2)n1CC[C@@H](O)C[C@@H](O)CC(=O)O | -14.7% (inactive) | – |
| CC(=O)NC(Cc1ccccc1)C(=O)O (stereo not drawn) | -1.78% (inactive) | – |
| CC(=O)Oc1ccc(C2(c3ccc(OC(C)=O)cc3)C(=O)Nc3ccccc32)cc1 | -4.55% (inactive) and 20.8% (inactive) | – |
| Nc1ccc(S(=O)(=O)Nc2ccccc2)cc1 | -2.25% (inactive) | – |
| COc1ccc2c(c1)C(=O)N(CCc1ccc(S(=O)(=O)NC(=O)NC3CCCCC3)cc1)C(=O)C2(C)C | 22.2% (inactive) | – |
| Nc1ccc(S(=O)(=O)NC(=O)c2ccccc2)cc1 | 7.19% (inactive) | – |
| CC[C@@]1(c2ccccc2)NC(=O)N(C)C1=O | 7.9% (inactive) | – |

assay: qHTS profiling for inhibitors of Plasmodium falciparum (3D7) proliferation (AID 743322; call rule not given here;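 further: infected erythrocytes exposed to compound for 72 h before lysis; 100% = DMSO vehicle wells and 0% = 0.29 µM artemisinin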); conditions: P. falciparum 3D7 proliferation; at 28.7 µM (top of the series) unless noted
Procedure, shortened: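 Erythrocytes infected with P. falciparum (0.3% parasitemia, 2.5% hematocrit) incubated with compounds 72 h at 37 C, 5% CO2. Lysis with saponin/Triton buffer containing SYBR Green I, overnight at room temperature in the dark; DNA fluorescence (485/535 nm) normalised to 0.29 uM artemisinin and DMSO.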

| SMILES | remaining parasite growth % (stronger effect = lower value) |
| --- | --- |
| NC(=O)c1ncn([C@@H]2O[C@H](CO)[C@@H](O)[C@H]2O)c1N | 104% |
| O=C1Nc2ccc(Cl)cc2[C@@](C#CC2CC2)(C(F)(F)F)O1 | 6.68% [at 57.5 µM] |
| CC(=O)O[C@@]12CO[C@@H]1C[C@H](O)[C@@]1(C)C(=O)[C@H](O)C3=C(C)[C@@H](OC(=O)[C@H](O)[C@@H](NC(=O)OC(C)(C)C)c4ccccc4)C[C@@](O)([C@@H](OC(=O)c4ccccc4)[C@H]21)C3(C)C | 7.64% and -0.123% |
| CCCCN(CCCC)CC(O)c1cc(Cl)cc2c1-c1ccc(Cl)cc1/C2=C/c1ccc(Cl)cc1 (stereo not drawn) | 0.77% |
